Reference: PubChem BioAssay (NCATS)
Results filed as inconclusive are left out. Active and inactive are the calls of the source. The call rests on the fitted dose curve; in most records, active means well fitted cell-killing curve with a large enough effect; inconclusive means small, poorly fitted or top-dose-only effect, or effect the other way; inactive means no such curve, though single readings can be large or run the other way.

Legend:
[1] = Quantitative High-Throughput drug screen in 47 multiple myeloma cell lines against the NCATS MIPE library collection: H1112_PLB cell viability assay (AID 1918967; further: nearly all actives have a fitted effect of over 30% in size)
In short: (§1)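 CellTiter-Glo ATP luminescence gave viability after 48 h compound treatment at 37C of 500 multiple myeloma cells per well. Normalisation used DMSO-only wells as 100% and media-only wells as 0% viability; primary qHTS of approved and investigational drugs.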

[2] = Quantitative High-Throughput drug screen in 47 multiple myeloma cell lines against the NCATS MIPE library collection: Karpas25_ECACC cell viability assay (AID 1918968; further: nearly all actives have a fitted effect of over 35% in size)
In short: as §1

[3] = Quantitative High-Throughput drug screen in 47 multiple myeloma cell lines against the NCATS MIPE library collection: KMS27_JCRB cell viability assay (AID 1918970); further: nearly all actives have a fitted effect of over 30% in size
In short: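 Viability inhibition screen, 48 h compound exposure, luminescent ATP read-out.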

[4] = Quantitative High-Throughput drug screen in 47 multiple myeloma cell lines against the NCATS MIPE library collection: KMS12BM_JCRB cell viability assay (AID 1918971); further: nearly all actives have a fitted effect of over 35% in size
In short: (§2)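 Luminescent ATP measurement with CellTiter-Glo gives viability, scaled between DMSO-only wells (100%) and media-only wells (0%). Cells, 500 per well, faced library compounds for 48 hours at 37C.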

[5] = Quantitative High-Throughput drug screen in 47 multiple myeloma cell lines against the NCATS MIPE library collection: KMS12PE_JCRB cell viability assay (AID 1918972); further: nearly all actives have a fitted effect of over 30% in size
In short: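 Steps: seed 500 cells per well; pin-transfer MIPE 4.0 library; incubate 48 h at 37C, 5% CO2, humidified; add CellTiter-Glo, 5 min room temperature; read luminescence.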

[6] = Quantitative High-Throughput drug screen in 47 multiple myeloma cell lines against the NCATS MIPE library collection: KMS20_JCRB cell viability assay (AID 1918973); further: nearly all actives have a fitted effect of over 45% in size
In short: as §1

[7] = Quantitative High-Throughput drug screen in 47 multiple myeloma cell lines against the NCATS MIPE library collection: KMS26_JCRB cell viability assay (AID 1918975); further: nearly all actives have a fitted effect of over 45% in size
In short: as §2

[8] = Quantitative High-Throughput drug screen in 47 multiple myeloma cell lines against the NCATS MIPE library collection: MMM1_PLB cell viability assay (AID 1918976); further: nearly all actives have a fitted effect of over 35% in size
In short: (§3)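 Inhibition of viability over 48 h was scored by ATP content (CellTiter-Glo) in 500-cell wells. Zero and full viability were defined by media-only and DMSO-only wells.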

[9] = Quantitative High-Throughput drug screen in 47 multiple myeloma cell lines against the NCATS MIPE library collection: MOLP8_DSMZ cell viability assay (AID 1918977); further: nearly all actives have a fitted effect of over 45% in size
In short: as §3

[10] = Quantitative High-Throughput drug screen in 47 multiple myeloma cell lines against the NCATS MIPE library collection: KMS21BM_JCRB cell viability assay (AID 1918974); details: ATP luminescence, 48 h; viability: at 45.8 µM (top of the series) unless noted
In short: as §1

Measured: Potency
Potency means the concentration at half of the fitted maximal effect.

C=C1C(=O)[C@@]23C(CC[C@@H]1[C@H]2O)[C@@]12CO[C@]3(O)[C@@H](O)[C@@H]1C(C)(C)CC[C@@H]2O (some centres not stated)
active: [1] 18.7 µM | [2] 2.35 µM | [3] 1.87 µM | [4] 9.35 µM | [5] 2.09 µM | [6] 2.35 µM | [7] 2.64 µM | [8] 13.2 µM | [9] 2.35 µM

CC(C)=CC[C@@H](O)C1=CC(=O)c2c(O)ccc(O)c2C1=O
active: [1] 7.43 µM | [2] 5.26 µM | [3] 20.9 µM | [4] 0.935 µM | [5] 18.7 µM | [6] 14.8 µM | [7] 0.418 µM | [8] 1.05 µM | [9] 0.418 µM

O=C(NCc1ccccc1)c1csc(Nc2ccncn2)n1
active: [1] 13.2 µM | [2] 10.5 µM | [3] 7.43 µM | [4] 14.8 µM | [5] 8.33 µM | [6] 14.8 µM | [8] 14.8 µM | [9] 18.7 µM

Nc1ncnc2c1ncn2[C@@H]1O[C@H](CO)C[C@@H]1O
active: [4] 20.9 µM | [8] 1.32 µM
inactive: [1] | [2] | [3] | [5] | [6]

CO[C@H]1C=CC=C(C)C(=O)NC2=CC(=O)C(NCCN(C)C)=C(C[C@@H](C)C[C@H](OC)[C@@H](O)[C@@H](C)C=C(C)[C@@H]1OC(N)=O)C2=O
active: [1] 3.32 µM | [2] 0.059 µM | [3] 0.0264 µM | [4] 0.0469 µM | [5] 0.0662 µM | [6] 0.001 µM | [7] 0.0332 µM | [8] 1.66 µM

CN1[C@@H]2CCC[C@@H]1CC(NC(=O)c1nn(C)c3ccccc13)C2 (some centres not stated)
inactive: [1] | [2] | [3] | [4] | [5]

CCc1ccc(OCc2ccccc2C(=O)Nc2ccc3nc(C)cc(N)c3c2)cc1
active: [1] 2.96 µM | [2] 1.32 µM | [3] 1.87 µM | [4] 7.43 µM | [5] 0.935 µM | [6] 0.59 µM | [7] 6.62 µM | [8] 6.62 µM | [9] 7.43 µM

CC(=O)N(C)C1(c2ccccc2)CCN(CCC[C@]2(c3ccc(Cl)c(Cl)c3)CCCN(C(=O)c3ccccc3)C2)CC1
active: [1] 20.9 µM | [2] 16.6 µM | [3] 23.5 µM | [4] 20.9 µM | [5] 7.43 µM | [6] 4.69 µM | [7] 20.9 µM | [8] 20.9 µM | [9] 23.5 µM

COc1ccc(-c2oc3c(CC=C(C)C)c(OC4O[C@H](CO)[C@@H](O)[C@H](O)[C@@H]4O)cc(O)c3c(=O)c2OC2O[C@@H](C)[C@H](O)[C@@H](O)[C@@H]2O)cc1 (some centres not stated)
active: [1] 23.5 µM | [2] 20.9 µM | [3] 11.8 µM | [4] 18.7 µM | [5] 8.33 µM | [10] 9.35 µM | [8] 23.5 µM

COc1cc2ncnc(Nc3ccc(F)c(Cl)c3)c2cc1OCCCN1CCOCC1
active: [1] 1.52 µM | [2] 6.05 µM | [3] 13.6 µM | [4] 34 µM | [5] 3.03 µM | [6] 3.4 µM | [8] 54 µM | [9] 48.1 µM

COc1ccc(C2CC(c3ccccc3)=NN2c2ccc(S(N)(=O)=O)cc2)cc1 (configuration not stated)
active: [1] 14.8 µM | [2] 16.6 µM | [3] 8.33 µM | [4] 18.7 µM | [5] 11.8 µM

Cc1[nH]c(C=C2C(=O)Nc3ccc(S(=O)(=O)Cc4c(Cl)cccc4Cl)cc32)c(C)c1C(=O)N1CCC[C@H]1CN1CCCC1
active: [1] 14.8 µM | [2] 2.96 µM | [3] 2.64 µM | [4] 23.5 µM | [5] 2.64 µM | [6] 0.743 µM | [10] 4.69 µM | [8] 23.5 µM | [9] 16.6 µM

Cc1ccc(C(=O)Nc2cccc(C(F)(F)F)c2)cc1Nc1nc(-c2cccnc2)nc2c1cnn2C
active: [1] 14.8 µM | [2] 13.2 µM | [4] 13.2 µM | [6] 8.33 µM | [8] 16.6 µM
inactive: [3] | [5] | [10]

CC(C)C(=O)Oc1ccc(CO)cc1[C@H](CCN(C(C)C)C(C)C)c1ccccc1
active: [4] 14.8 µM
inactive: [1] | [2] | [3] | [5] | [10]

COc1cc2ncnc(-n3nc(-c4ccccn4)nc3N)c2cc1OC
active: [1] 0.743 µM | [2] 0.743 µM | [3] 0.0935 µM | [4] 7.43 µM | [5] 1.32 µM | [6] 6.62 µM | [8] 4.18 µM

CCC(CC)[C@H](NC(C)=O)[C@@H]1[C@H](O)[C@@H](C(=O)O)C[C@@H]1N=C(N)N
inactive: [1] | [2] | [3]

O=c1cc(N2CCOCC2)oc2c(-c3cccc4c3sc3ccccc34)cccc12
active: [1] 16.6 µM | [2] 4.18 µM | [3] 18.7 µM | [4] 16.6 µM | [5] 11.8 µM | [6] 13.2 µM | [8] 20.9 µM | [9] 4.18 µM

Clc1ccc(C(c2ccc(Cl)cc2)n2cc[n+](CC(OCc3ccc(Cl)cc3Cl)c3ccc(Cl)cc3Cl)c2)cc1 (configuration not stated)
active: [1] 11.8 µM | [2] 7.43 µM | [3] 7.43 µM | [4] 23.5 µM | [5] 7.43 µM | [6] 8.33 µM | [10] 8.33 µM | [7] 16.6 µM | [8] 18.7 µM | [9] 18.7 µM

CC(=Cc1ccccc1)C=C1SC(=S)N(CC(=O)O)C1=O
active: [3] 0.59 µM
not listed: [8] | [9] | [10]
inactive: all other assays above

Cc1ccn(-c2ccc(-c3ncco3)cc2)c(=O)c1-c1ccc2nc(N)ncc2c1
inactive: [1] | [3]
active: [2] 9.35 µM | [4] 13.2 µM | [5] 5.26 µM | [6] 8.33 µM

COCCOc1nc(-c2ccc(Cl)c(Cl)c2)n(-c2ccc(NC(=O)CCl)cc2)n1
active: [1] 14.8 µM | [2] 5.26 µM | [3] 16.6 µM | [4] 16.6 µM | [5] 14.8 µM | [10] 16.6 µM | [8] 16.6 µM

COc1cc2nc(-c3ccc(N4CCN(C)CC4)cc3)nc(NCCN3CCOCC3)c2cc1OC
active: [1] 1.48 µM | [2] 0.0105 µM | [3] 0.0332 µM | [4] 0.166 µM | [5] 0.209 µM | [6] 0.105 µM | [8] 0.0743 µM | [9] 0.0418 µM

Nc1ncnc2c1nc(Cl)n2[C@@H]1O[C@H](CO)[C@@H](O)[C@@H]1O
active: [1] 18.7 µM | [2] 7.43 µM | [3] 20.9 µM | [4] 23.5 µM | [5] 14.8 µM | [6] 4.69 µM | [7] 20.9 µM | [8] 18.7 µM | [9] 7.43 µM

O=c1cc(-c2ccccc2)oc2cc(O)cc(O)c12
inactive: [1]

Nc1nc(F)nc2c1ncn2[C@@H]1O[C@H](COP(=O)(O)O)[C@@H](O)[C@H]1O
inactive: [1] | [3]
active: [2] 13.2 µM | [4] 16.6 µM

CC(C)(Cc1ccc2ccccc2c1)NC[C@@H](O)COc1cccc(Cl)c1C#N
inactive: [1] | [2] | [3] | [4] | [5]

O=C(Nc1ccccc1-c1cn2c(CN3CCNCC3)csc2n1)c1cnc2ccccc2n1
inactive: [3] | [5]
active: [1] 9.35 µM | [2] 5.9 µM | [4] 10.5 µM | [6] 2.96 µM | [7] 9.35 µM | [8] 10.5 µM | [9] 9.35 µM

NC1=N[C@@]2(c3cc(NC(=O)c4ccc(F)cn4)ccc3F)COC[C@@H]2CS1
active: [1] 10.5 µM | [2] 14.8 µM | [3] 0.264 µM | [5] 1.05 µM
inactive: [4]

O=C(NCc1ccncc1)C12C[C@H]3C[C@@H](C1)CC(c1ccc(Cl)cc1)(C3)C2
active: [1] 13.2 µM | [2] 20.9 µM | [3] 8.33 µM | [4] 20.9 µM | [5] 26.4 µM | [10] 13.2 µM | [8] 14.8 µM

COc1cc(O)c2c(c1)C(=O)c1cc(C)cc(O)c1C2=O
not listed: [8] | [9] | [10]
inactive: all other assays above

O=C1C(Cl)=C(NCCN2CCOCC2)C(=O)c2ncccc21
active: [1] 11.8 µM | [2] 2.64 µM | [3] 2.64 µM | [4] 2.96 µM | [5] 3.32 µM | [6] 4.69 µM | [8] 2.96 µM | [9] 2.96 µM

CCCCCN(C)CCC(O)(P(=O)(O)O)P(=O)(O)O
inactive: [1] | [2] | [3]

CC=CC(=O)N(CC)c1ccccc1C
active: [8] 3.72 µM | [9] 0.0418 µM
not listed: [7] | [10]
inactive: all other assays above

O=C1c2ccccc2-[n+]2ccc3c([nH]c4ccccc43)c21
active: [1] 5.26 µM | [2] 0.418 µM | [3] 2.64 µM | [4] 2.09 µM | [5] 5.26 µM | [6] 1.05 µM | [7] 2.35 µM | [8] 1.32 µM | [9] 1.48 µM

NS(=O)(=O)c1cccc2c1C(=O)c1cccc(O)c1C2=O
active: [1] 0.526 µM | [2] 0.132 µM | [3] 0.209 µM | [4] 1.05 µM | [5] 0.264 µM | [6] 0.132 µM | [10] 0.148 µM | [8] 0.264 µM | [9] 0.296 µM
